The panel holds about 79,000 compounds, 15% with a hit somewhere; the sample as a whole holds those more often. A number with no mark means an inactive call. The source made the active and inactive calls. Rule as the data show it: active = growth inhibition above about 70%; inactive = the rest.

The results in this text go back to PubChem BioAssay (NCI).

The first assay in a line: NCI Yeast Anticancer Drug Screen. Data for the mec2-1 strain (AID 157). The following applies: S. cerevisiae mec2-1 strain, at 5.0 µM (retest, dose inferred, filed as 0.5), stronger effect = higher value. Put shortly: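 Growth inhibition is read against vehicle-treated controls after compound exposure of the mec2-1 yeast strain, which is defective in DNA damage repair or cell cycle control.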
Consider `COC(=O)[C@H]1O[C@H]1c1ccncc1`, for which the growth inhibition was 3%.
On the same count and under the same terms, to `O=[N+]([O-])c1ccc(NSc2ccccc2)cc1` belongs 2%; to `OCCOCCO[P+]1(OCCOCCO)n2c3ccc2C(c2ccccc2)=C2C=CC(=N2)C(c2ccccc2)=c2ccc(n21)=C(c1ccccc1)C1=NC(=C3c2ccccc2)C=C1`, 100% (active).
Same read-out and setting: the result for `NCCSC1(O)C(=O)c2ccccc2-c2ccccc21` (stereo not given) reads 84% (active).
Same read-out and setting: to `C/C=C(\C)C(=O)O[C@@H]1CC(C)(C)CC2C3=CCC4[C@]56CC[C@](O)(OC5)C(C)(C)C6CC[C@@]4(C)C3(C)CC[C@]21C(=O)O` (stereo not given in full) belongs 67%; to `CSC(=S)NN=C1CCCCC1`, 47%.
As to `O=C1c2ccccc2C(O)(C#Cc2ccccc2)c2cnccc21` (stereo not given), the growth inhibition was -5%.
The same measure, in the same setting: to `CCCCCC(CCCCC)C(=O)O` belongs -7%.
Same read-out and setting: the result for `CC(C)(N=Nc1ccc([N+](=O)[O-])cc1)[N+](=O)[O-]` reads 12%; that for `CCCCCCCCCCCCCC(=O)N1CCOCC1`, -3%.
Same read-out and setting: to `CCOc1ccccc1-c1nc2c(s1)C(=O)c1ccccc1C2=O` belongs 100% (active); to `c1ccc2c(c1)C[n+]1ccc3ccccc3c1-c1c3ccccc3cc[n+]1C2`, 6%.
For the compound `Nc1cc2c(c[n+](CCCCCCCCCC[n+]3cc4c5ccccc5c(N)cc4c4ccccc43)c3ccccc23)c2ccccc12`, the growth inhibition was 36%.
Still for that read-out and setting: to `Cc1ccc(N=C(N)NN=C(c2ccc(Cl)cc2)c2ccc(Cl)cc2)cc1` belongs 4%.
For the compound `O/N=C(/C[n+]1csc2ccccc21)c1ccccc1`, the growth inhibition is -8%.
Take `COc1ccc(C2Oc3c(cccc3OC)C=C2[N+](=O)[O-])cc1` (stereo not given): the growth inhibition is 23%.
For the compound `O=C(O)c1c2c(cc3c1CC1(Cc4cc5c(cc4C1=O)CCC5)C3)CCC2` (stereo not given), the growth inhibition is 58%.
Take `CSc1ncnc2ncn(C3OC(CO)C(O)C3O)c12` (stereo not given): the growth inhibition is -15%.
The same measure, in the same setting: to `CC1SC(=S)N(c2ccc(Cl)cc2)C1=O` (stereo not given) belongs 0%; to `CCOC(=O)C(C(C)=O)C1=C(Cl)C(=O)c2ccccc2C1=O` (stereo not given), 89% (active); to `CC(C)(C)c1cc(C(O)(C(F)(F)F)C(F)(F)F)c(S)c(C(O)(C(F)(F)F)C(F)(F)F)c1`, -6%.
On the same count and under the same terms, the result for `O=[N+]([O-])C1C(c2ccccc2)CC=CC1N1CCCC1` (stereo not given) reads 15%.
The same measure, in the same setting: the result for `COc1ccc2nc3cc(Cl)ccc3c(NCCNc3c4ccc(Cl)cc4nc4ccc(OC)cc34)c2c1` reads 26%.
Turning to `CCN(CC)CCNc1nc(N)c2nc(-c3ccccc3)c(-c3ccccc3)nc2n1`, the growth inhibition was -3%.
Still for that read-out and setting: the result for `CC(=O)OCC(=O)[C@@]1(O)CC[C@H]2[C@@H]3CCC4=CC(=O)C=C[C@]4(C)[C@@]3(F)[C@@H](O)C[C@@]21C` reads 1%; that for `O=Cc1cc(S(=O)(=O)c2ccc(O)c(C=O)c2)ccc1O`, 32%; that for `OCc1cccc2c1Oc1ccccc1S2`, 4%.
For the compound `O=C(CCN1CCCC1)c1ccc(Oc2ccc(F)cc2)cc1`, the growth inhibition was 20%.
Still for that read-out and setting: the result for `Cc1ccccc1N1CCN(c2c3c(nc4ccccc24)CCCCC3)CC1` reads 7%.
Still for that read-out and setting: to `CNC(Cc1ccccc1)c1ccc(OC)c2ccccc12` (stereo not given) belongs 6%.
For `CCCCN(CCCC)Cc1ccc(NC(C(=O)c2ccccc2)c2ccccc2)cc1` (stereo not given), the growth inhibition is 25%.
With `CCS(=O)(=O)/C=C(\C#Cc1ccccc1)c1ccccc1`, the growth inhibition was -1%.
The same measure, in the same setting: the result for `CN(C)c1c([N+](=O)[O-])cc(N2C(=O)C=CC2=O)cc1[N+](=O)[O-]` reads 88% (active); that for `CNC(=N)c1ccc(NC(=N)c2ccc(NC(=O)c3ccc(C(=O)Nc4ccc(C(=N)Nc5ccc(C(=N)NC)cc5)cc4)cc3)cc2)cc1`, 81% (active); that for `O=[N+]([O-])c1ccc(-c2nc3ccc(F)cc3[nH]2)o1`, 90% (active).
The same measure, in the same setting: to `CCCCCCC(=O)CC(SCCN)c1ccccc1Cl` (stereo not given) belongs -5%; to `O=C(CC(c1ccccc1Cl)C(C(=O)O)c1ccccc1)c1ccccc1` (stereo not given), 4%; to `CC([N+](=O)[O-])C1(O)C(=O)c2cccc3cccc1c23` (stereo not given), 0%.
`CC(=O)N(C1=C(Cl)C(=O)c2ccccc2C1=O)c1ccc(Cl)cc1`: the growth inhibition is 99% (active).
Same read-out and setting: to `CCOC(=N)CCCSSc1ccc(N=[N+]=[N-])cc1` belongs -15%.

The same assay, now with this note: S. cerevisiae mec2-1 strain, at 50.0 µM (retest, dose inferred, filed as 5.0), stronger effect = higher value.
Consider `COC(=O)[C@H]1O[C@H]1c1ccncc1`, for which the growth inhibition is -2%.
The same measure, in the same setting: to `O=[N+]([O-])c1ccc(NSc2ccccc2)cc1` belongs 99% (active).
The same measure, in the same setting: the result for `OCCOCCO[P+]1(OCCOCCO)n2c3ccc2C(c2ccccc2)=C2C=CC(=N2)C(c2ccccc2)=c2ccc(n21)=C(c1ccccc1)C1=NC(=C3c2ccccc2)C=C1` reads 99% (active).
For the compound `NCCSC1(O)C(=O)c2ccccc2-c2ccccc21` (stereo not given), the growth inhibition was 99% (active).
On the same count and under the same terms, the result for `C/C=C(\C)C(=O)O[C@@H]1CC(C)(C)CC2C3=CCC4[C@]56CC[C@](O)(OC5)C(C)(C)C6CC[C@@]4(C)C3(C)CC[C@]21C(=O)O` (stereo not given in full) reads 88% (active); that for `CSC(=S)NN=C1CCCCC1`, 98% (active).
The same measure, in the same setting: to `O=C1c2ccccc2C(O)(C#Cc2ccccc2)c2cnccc21` (stereo not given) belongs 97% (active); to `CCCCCC(CCCCC)C(=O)O`, 52%.
As for `CC(C)(N=Nc1ccc([N+](=O)[O-])cc1)[N+](=O)[O-]`, the growth inhibition was 99% (active).
The same measure, in the same setting: the result for `CCCCCCCCCCCCCC(=O)N1CCOCC1` reads 100% (active).
Still for that read-out and setting: the result for `CCOc1ccccc1-c1nc2c(s1)C(=O)c1ccccc1C2=O` reads 99% (active); that for `c1ccc2c(c1)C[n+]1ccc3ccccc3c1-c1c3ccccc3cc[n+]1C2`, 20%.
For the compound `Nc1cc2c(c[n+](CCCCCCCCCC[n+]3cc4c5ccccc5c(N)cc4c4ccccc43)c3ccccc23)c2ccccc12`, the growth inhibition was 96% (active).
Turning to `Cc1ccc(N=C(N)NN=C(c2ccc(Cl)cc2)c2ccc(Cl)cc2)cc1`, the growth inhibition is 38%.
Same read-out and setting: the result for `O/N=C(/C[n+]1csc2ccccc21)c1ccccc1` reads 34%; that for `COc1ccc(C2Oc3c(cccc3OC)C=C2[N+](=O)[O-])cc1` (stereo not given), 98% (active).
The same measure, in the same setting: to `O=C(O)c1c2c(cc3c1CC1(Cc4cc5c(cc4C1=O)CCC5)C3)CCC2` (stereo not given) belongs 58%.
Same read-out and setting: to `CSc1ncnc2ncn(C3OC(CO)C(O)C3O)c12` (stereo not given) belongs -2%; to `CC1SC(=S)N(c2ccc(Cl)cc2)C1=O` (stereo not given), 31%; to `CCOC(=O)C(C(C)=O)C1=C(Cl)C(=O)c2ccccc2C1=O` (stereo not given), 100% (active).
For the compound `CC(C)(C)c1cc(C(O)(C(F)(F)F)C(F)(F)F)c(S)c(C(O)(C(F)(F)F)C(F)(F)F)c1`, the growth inhibition was 99% (active).
For the compound `O=[N+]([O-])C1C(c2ccccc2)CC=CC1N1CCCC1` (stereo not given), the growth inhibition is 95% (active).
The same measure, in the same setting: to `COc1ccc2nc3cc(Cl)ccc3c(NCCNc3c4ccc(Cl)cc4nc4ccc(OC)cc34)c2c1` belongs 97% (active); to `CCN(CC)CCNc1nc(N)c2nc(-c3ccccc3)c(-c3ccccc3)nc2n1`, 22%; to `CC(=O)OCC(=O)[C@@]1(O)CC[C@H]2[C@@H]3CCC4=CC(=O)C=C[C@]4(C)[C@@]3(F)[C@@H](O)C[C@@]21C`, 16%.
Still for that read-out and setting: the result for `O=Cc1cc(S(=O)(=O)c2ccc(O)c(C=O)c2)ccc1O` reads 38%; that for `OCc1cccc2c1Oc1ccccc1S2`, 63%; that for `O=C(CCN1CCCC1)c1ccc(Oc2ccc(F)cc2)cc1`, 48%.
The same measure, in the same setting: to `Cc1ccccc1N1CCN(c2c3c(nc4ccccc24)CCCCC3)CC1` belongs 94% (active); to `CNC(Cc1ccccc1)c1ccc(OC)c2ccccc12` (stereo not given), -16%; to `CCCCN(CCCC)Cc1ccc(NC(C(=O)c2ccccc2)c2ccccc2)cc1` (stereo not given), 49%.
In the case of `CCS(=O)(=O)/C=C(\C#Cc1ccccc1)c1ccccc1`, the growth inhibition was 95% (active).
As for `CN(C)c1c([N+](=O)[O-])cc(N2C(=O)C=CC2=O)cc1[N+](=O)[O-]`, the growth inhibition was 98% (active).
Still for that read-out and setting: to `CNC(=N)c1ccc(NC(=N)c2ccc(NC(=O)c3ccc(C(=O)Nc4ccc(C(=N)Nc5ccc(C(=N)NC)cc5)cc4)cc3)cc2)cc1` belongs 57%.
For `O=[N+]([O-])c1ccc(-c2nc3ccc(F)cc3[nH]2)o1`, the growth inhibition was 99% (active).
On the same count and under the same terms, the result for `CCCCCCC(=O)CC(SCCN)c1ccccc1Cl` (stereo not given) reads 56%; that for `O=C(CC(c1ccccc1Cl)C(C(=O)O)c1ccccc1)c1ccccc1` (stereo not given), 71% (active); that for `CC([N+](=O)[O-])C1(O)C(=O)c2cccc3cccc1c23` (stereo not given), 100% (active).
On the same count and under the same terms, to `CC(=O)N(C1=C(Cl)C(=O)c2ccccc2C1=O)c1ccc(Cl)cc1` belongs 99% (active); to `CCOC(=N)CCCSSc1ccc(N=[N+]=[N-])cc1`, 99% (active).
